Experiment [1] in a line: Viability qHTS for spleen associated tyrosine kinase inhibitor (SYKi) drug resistant MV4-11 cells (AID 1963824). Note: nearly all actives have a fitted effect of over 35% in size. The conditions noted are these: SYKi-resistant MV4-11 viability, CellTiter-Glo, 72 h; series mostly up to 45 µM. In outline: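 SYK-inhibitor-resistant MV4-11 AML cells were seeded at 500 per well onto compound and cultured 72 hours (37 °C, 5% CO2). CellTiter-Glo was then added, and after 10 min at room temperature, luminescence gave viability.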
Background: In qHTS, concentration-response curves come from the screen itself.

The nature of experiment [2]: Quantitative highthroughput screen to assess conditional lethalithy of NOMO1 cells grown in RPMI1640 with untreated serum (RPMI+s) (AID 1963876).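 For Viability: 100% = DMSO wells and 0% = empty wells without cells.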 Note: nearly all actives have a fitted effect of over 35% in size. The settings on record: NOMO1 AML cells in RPMI+serum, CellTiter-Glo viability, 48 h; series mostly up to 45.8 µM. In outline:
(§1)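 Each medium arm—HPLM with 10% dialyzed FBS, or RPMI1640 with 5 mM glucose and 10% untreated or dialyzed FBS—was screened against an 11-point, 3-fold compound titration for 48 h at 37 °C, with CellTiter-Glo luminescence as endpoint.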

The nature of experiment [3]: Quantitative highthroughput screen to assess conditional lethalithy of P12 Ichikawa cells grown in Human Plasma-Like Medium with dialyzed fetal bovine serum (HPLM+ds) (AID 1963879). Note: nearly all actives have a fitted effect of over 35% in size. The settings on record: ATP luminescence, 48 h; Potency: viability; series mostly up to 45.8 µM. In outline: as §1
Experiment [4] is described as follows: Quantitative highthroughput screen to assess conditional lethalithy of P12 Ichikawa cells grown in RPMI1640 with dialyzed fetal bovine serum (RPMI+ds) (AID 1963880).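 For Viability: 100% = DMSO wells and 0% = empty wells on each plate.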 Note: nearly all actives have a fitted effect of over 35% in size. The settings on record: ATP luminescence, 48 h; Potency: P12-Ichikawa viability; series mostly up to 45.8 µM. Summed up: as §1
The nature of experiment [5]: Quantitative highthroughput screen to assess conditional lethalithy of P12 Ichikawa cells grown in RPMI1640 with untreated serum (RPMI+s) (AID 1963881).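 For Viability: 100% = DMSO wells and 0% = empty wells without cells.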 Note: nearly all actives have a fitted effect of over 35% in size. The settings on record: ATP luminescence, 48 h; Potency: viability; series mostly up to 45.8 µM. In outline:
as §1

Experiment [6] is described as follows: Quantitative highthroughput screen to assess conditional lethalithy of SEM cells grown in Human Plasma-Like Medium with dialyzed fetal bovine serum (HPLM+ds) (AID 1963882). Note: nearly all actives have a fitted effect of over 35% in size. The conditions noted are these: SEM B-ALL cells in HPLM+ds, CellTiter-Glo viability, 48 h; series mostly up to 45.8 µM. Summed up:
as §1
(In general: ATP-based viability assays read luminescence as a measure of living cells.)

A short description of experiment [7]: Quantitative highthroughput screen to assess conditional lethalithy of SEM cells grown in RPMI1640 with unreated serum (RPMI+s) (AID 1963883).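 For Viability: 100% = DMSO wells and 0% = empty wells without cells.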 Note: nearly all actives have a fitted effect of over 35% in size. The settings on record: SEM B-ALL cells, CellTiter-Glo viability, 48 h; series mostly up to 45.8 µM. In outline: as §1
Experiment [8] in a line: Quantitative highthroughput screen to assess conditional lethalithy of SEM cells grown in RPMI1640 with dialyzed fetal bovine serum (RPMI+ds) (AID 1963884).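 For Viability: 100% = DMSO control wells and 0% = empty wells without cells.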 Note: nearly all actives have a fitted effect of over 35% in size. The settings on record: SEM B-ALL cells, RPMI+dialyzed FBS, CellTiter-Glo viability, 48 h; series mostly up to 45.8 µM. In outline:
as §1

The nature of experiment [9]: Cellular viability qHTS for adrenocortical cancer (ACC) cell line SW-13 (AID 1963989).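 For activity (max response): cells grown in serum-free medium with ITS supplement; % is set by controls: 0 for no effect and ±100 for the full control effect.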 Note: nearly all actives have a fitted effect of over 65% in size. The conditions noted are these: SW-13 ACC cells viability, CellTiter-Glo, 48 h; activity (max response): stronger effect = lower value. In outline:
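Viability was read as CellTiter-Glo luminescence after 48 h compound treatment (up to 46 uM final) of SW-13 cells grown serum-free; titration curves were fit with a four-parameter logistic model to give IC50 and efficacy.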

Experiment [10] can be described thus: Cellular viability qHTS for adrenocortical cancer (ACC) cell line NCI-H295R (AID 1963990). Note: nearly all actives have a fitted effect of over 60% in size. The conditions noted are these: CellTiter-Glo ATP luminescence, 48 h; series mostly up to 46.1 µM. In outline:
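CellTiter-Glo ATP luminescence, read 48 h after compound addition, measured viability of NCI-H295R adrenocortical cells grown serum-free with ITS. Final concentrations spanned up to 46 uM. Data normalized to DMSO and doxorubicin, fitted for IC50 and maximal response.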

The nature of experiment [11]: Quantitative highthroughput screen to assess conditional lethalithy of NOMO1 cells grown in RPMI1640 with dialyzed fetal bovine serum (RPMI+ds) (AID 1963877).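 For Viability: 100% = DMSO control wells and 0% = empty wells.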 Note: nearly all actives have a fitted effect of over 30% in size. The settings on record: NOMO1 in RPMI+dialyzed FBS viability, ATP luminescence, 48 h; series mostly up to 45.8 µM. In outline:
as §1

The nature of experiment [12]: Quantitative highthroughput screen to assess conditional lethalithy of NOMO1 cells grown in Human Plasma-Like Medium with dialyzed fetal bovine serum (HPLM+ds) (AID 1963878).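 For Viability: 100% = DMSO wells and 0% = empty wells on each plate.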 Note: nearly all actives have a fitted effect of over 35% in size. The settings on record: NOMO1 AML cells in HPLM+ds, CellTiter-Glo viability, 48 h; series mostly up to 45.8 µM. In outline:
as §1

16 compounds from PubChem BioAssay (NCATS) can be followed below.

“And” between values parts separate entries of the source, which are not always exact repeats. Identical values can stand only once. Results filed as inconclusive are left out. Unmarked numbers belong to inactive results. The source made the active and inactive calls. Calls come from the whole dose curve; as a rule, active = well fitted curve in the direction sought with a large enough effect; inconclusive = small, poorly fitted or top-dose-only effect, or another doubt; inactive = no such curve, though single readings can be large; an effect the other way counts as inactive or inconclusive.
Potency is the fitted concentration of half-maximal effect.

As to `Cc1ccc(C(=O)N(CCCN)[C@@H](c2nc3cc(Cl)ccc3c(=O)n2Cc2ccccc2)C(C)C)cc1`, the Potency in experiment [1] was 0.0037 µM (active); in [2] it was 1.3 nM (active); in experiment [3], 1.3 nM (active); in experiment [4], 2.1 nM (active); in experiment [5] it was 1.3 nM (active); in [6], 1.2 nM (active). The Potency in experiment [7] was 1.2 nM (active); in [8] it was 1.3 nM (active); in [9] it was 10 nM (active); in [10] it was 79.4 nM (active).
Take `CCNC(=O)c1noc(-c2cc(C(C)C)c(O)cc2O)c1-c1ccc(CN2CCOCC2)cc1`: the Potency was 0.0073 µM (active) in experiment [1], 83.3 nM (active) in experiment [2], 83.3 nM (active) in experiment [11] and 41.8 nM (active) in [7].
`CCCCn1c(=O)n(Cc2ccccc2F)c(=O)c2[nH]c(Cc3ccc(NC(C)=O)cc3)nc21`: in experiment [1], the Potency is 18.6 µM (active). The Potency entry in experiment [2], in experiment [12], in experiment [3], in experiment [4], in experiment [5] and in [6] was “inactive” throughout. Further, the Potency result in experiment [7], in [8] and in [10] was “inactive” in each case. Further, the activity (max response) in experiment [9] was -3.74%.
As to `COc1cccc2nc(-c3cccs3)nc(NN3C(=O)C=C(C)C3=O)c12`, the Potency in experiment [1] is 0.148 µM (active); in experiment [2], 1480 nM (active); in experiment [12], 469 nM (active); in [4], 2960 nM (active); in [5] it was 2640 nM (active); in experiment [6] it was 418 nM (active). Besides, the Potency in [8] was 1320 nM (active); in experiment [9] it was 11200 nM (active); in experiment [10], 2820 nM (active).
Consider `CC(=O)Oc1ccccc1C(=O)Nc1ncc([N+](=O)[O-])s1`, for which, in [1], the Potency is 11.9 µM (active) and 20.9 µM (active). Further, the Potency entry in experiment [2], in [11], in experiment [5], in [7], in experiment [8] and in experiment [10] was “inactive” each time. Moreover, in experiment [9], the activity (max response) was 7.32% and 2.04%.
Take `CN(C)C(=O)c1ccc(S(=O)(=O)c2ccc(NC(=O)[C@@](C)(O)C(F)(F)F)c(Cl)c2)cc1`: the Potency is 9.2 µM (active) and 3.72 µM (active) in [1]; 11800 nM (active) in experiment [2]; 10500 nM (active) in [12]; 14800 nM (active) in experiment [5]; 11800 nM (active) in [7]. The Potency result in [10] is “inactive”.
Take `O=c1cc(-c2ccccc2)oc2cc(O)c(O)c(O)c12`: the Potency in [1] was 18.6 µM (active); in [2], 5900 nM (active); in [3] it was 5900 nM (active); in experiment [5] it was 9350 nM (active); in experiment [7] it was 4180 nM (active); in [8] it was 8330 nM (active). Besides, in [12], the Potency result was “inactive”.
As for `NCc1ccc(OCCCc2sc(-c3ccc4c(c3)/C(=N/Nc3nc5ccccc5s3)CCC4)nc2C(=O)O)cc1`, the Potency in experiment [1] was 9.34 µM (active); in [2], 5.9 nM (active); in experiment [3], 4.7 nM (active); in [5], 33.1 nM (active); in experiment [8], 4.7 nM (active). Also, the activity (max response) in experiment [9] was -8.27%. In experiment [10], the Potency entry was “inactive”.
For the compound `CNC(=O)CN1CCC(Oc2cc3c(Nc4cccc(Cl)c4F)ncnc3cc2OC)CC1`, the Potency in experiment [1] is 11.6 µM (active); in experiment [2], 372 nM (active); in experiment [3] it was 2640 nM (active); in experiment [4], 3320 nM (active); in [5], 2090 nM (active); in [9], 562 nM (active). In addition, in experiment [10], the Potency entry is “inactive”.
Consider `CN(C)c1ccc(-c2nc3ncc(Cl)c(N4CCN(CC(=O)Nc5nccs5)CC4)c3[nH]2)cc1`, for which the Potency was 0.645 µM (active) in experiment [1] and 18700 nM (active) in experiment [12]. The Potency result in experiment [2], in experiment [3], in [4], in experiment [5] and in experiment [10] was “inactive” throughout. Further, in experiment [9], the activity (max response) was -12.9%.
Regarding `CCc1c2c(nc3ccc(OC(=O)N4CCC(N5CCCCC5)CC4)cc13)-c1cc3c(c(=O)n1C2)COC(=O)[C@]3(O)CC`, the Potency in experiment [1] is 2.66 µM (active) and 296 nM (active); in experiment [2], 2960 nM (active); in experiment [3] it was 1180 nM (active); in [4] it was 1180 nM (active); in experiment [5], 833 nM (active); in experiment [7] it was 1870 nM (active). The Potency is 1480 nM (active) in experiment [8]; 3.66 µM (active) and 3.55 µM (active) in experiment [9].
Turning to `Cc1ccc(-n2[nH]c(C)c(N=Nc3cccc(-c4cccc(C(=O)O)c4)c3O)c2=O)cc1C`, the figures for the Potency in experiment [1] and in [3] were 13.3 µM (active) and 16600 nM (active), respectively. Further, the Potency entry in experiment [2] was “inactive”. Also, the activity (max response) in [9] was 7.78%.
As to `COc1ncc(-c2ccc3nccc(-c4ccnnc4)c3c2)cc1NS(=O)(=O)c1ccc(F)cc1F`, the Potency is 58 nM (active) and 132 nM (active) in experiment [1]; 105 nM (active) in [2]; 2090 nM (active) in [4]; 469 nM (active) in experiment [6]; 372 nM (active) in experiment [8]; 1120 nM (active) in [9]. For the same compound, the Potency in experiment [10] is 28.2 nM (active).
Consider `O=C(O)c1ccc2cc(-c3ccc(O)c(C45CC6CC(CC(C6)C4)C5)c3)ccc2c1`, for which the Potency in experiment [1] is 0.417 µM (active); in experiment [2] it was 1050 nM (active); in experiment [3], 590 nM (active); in [4], 418 nM (active); in experiment [5], 469 nM (active); in [6], 372 nM (active). For the same compound, the Potency was 372 nM (active) in experiment [7], 235 nM (active) in [8] and 708 nM (active) in experiment [10].
Consider `Cc1ccc(C(C)(O)c2nc3ccccc3s2)c(C)c1` (stereo not drawn), for which the Potency in [1] is 16.6 µM (active); in [2], 13200 nM (active); in [3] it was 10500 nM (active); in experiment [4] it was 18700 nM (active); in [5] it was 14800 nM (active).
Take `Cc1n[nH]c(C)c1Cc1sc2c(c1C(=O)N1C[C@H](O)CO1)c(=O)n(C)c(=O)n2CC(C)C`: the Potency result in experiment [1], in experiment [2], in experiment [12], in [3], in experiment [4] and in [5] was “inactive” throughout. Also, the Potency result in experiment [8] was “inactive”. The activity (max response) in experiment [9] is 15%.
